Reference: PubChem BioAssay (NCI)
Values joined by “and” are separate entries in the source; they are usually repeats but may differ in a detail not shown here. Equal entries are not always repeated. About 83,000 compounds went through this panel and 20% of them were active in at least one assay; those are over-represented in the sample as a whole.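 Method: cells in 96-well plates; compound added at one concentration; 48 h incubation; percent growth measured; values under 10 scored active.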 Unmarked numbers belong to inactive results. Active and inactive are the calls of the source.

system: NCI-H322M lung; test: NCI-60 one-dose screen, 48 h (100 = growth as untreated, 0 = no growth, -100 = all killed); conditions: 10 µM
Description: Growth inhibition of the NCI-H322M human Non-Small Cell Lung tumor cell line is measured as a screen for anti-cancer activity. Cells are grown in 96 well plates and exposed to the test compound for 48 hours. Compounds are tested at a single concentration, which is 10^-5 M for most compounds. The reported endpoint is percent growth (GI% or GIPRCNT), where numbers from 0 - 100% represent growth inhibition, and numbers from -100% - 0 represent cell death. For example, a value of 40 represents 60% growth inhibition. A value of 0 means no net growth occurred over the course of the experiment. A value of -40 indicates 40% of cells at the beginning of the experiment died by the end of the experiment. A value of -100 means all cells are dead at the end of the experiment.
NCI-60 Human Tumor Cell Lines Screen was performed using the standard one-dose NCI protocol, which is described in more detail at https://dtp.cancer.gov/discovery_development/nci-60/default.htm.
Compounds with GIPRCNT values below 10 were considered active. Activity score was based on GIPRCNT using the following formula: […]
Score is 0 for GIPRCNT values of 100 or above, 50 for GIPRCNT values of 0, and 100 for GIPRCNT values of -100.

Compound	growth [%]
CS/C(=C\c1ccc(C(=O)c2ccc(C)cc2)n1C)S(C)=O (stereo not given)	98

same assay, conditions: 10 µM unless noted

Compound	growth
O=c1[nH]nnc2cc(Cl)ccc12	110% and 115%
CN1C2C=CC(=O)C1C1C(=O)N(c3ccccc3)C(=O)C12 (stereo not given)	98.4%
Cc1ccc(NC(=S)N/C=C(\c2ccccc2)S(=O)Cc2ccccc2)c(C)c1 (stereo not given)	94.8%
O=S(=O)(O)c1ccc2cc(O)ccc2c1	99.2%
N#CC(=S)Nc1ccc(Cl)c(Cl)c1	-3.76% (active)
CNc1ccc(Cl)cc1S(=O)(=O)c1ccccc1[N+](=O)[O-]	89.1% and 91%
O=C(OCc1ccccc1)c1ccccc1	115% and 106%
N=c1sc2ccccc2n1CC(=O)O	103%
Cc1cc(-c2ccc(N=Nc3c(C)nn(-c4ccc(S(=O)(=O)O)cc4)c3O)c(C)c2)ccc1N=Nc1ccc(O)c(C(=O)O)c1	107%
Nc1c(Cl)cc2c(c1Br)C(=O)c1ccccc1C2=O	96%
Nc1[nH][nH]c(=O)c1N=Nc1ccccc1	129% and 102%
O=C1c2ccccc2C(c2ccccc2)C1c1ccccc1 (stereo not given)	92.5%
COc1ccc(/C=C/C(=O)O)cc1OC	101% and 115%
C(#CCN1CCOCC1)CCCN1CCOCC1	119% and 99%
O=[N+]([O-])c1ccc(N/N=C/C2CCCCCC2)c([N+](=O)[O-])c1	78.8%
CC(C)(C)OC(=O)c1ccc(NCc2cc(O)ccc2O)cc1	84.1%
CC(=O)C[n+]1ccccc1Sc1ccc(Cl)cc1	99.6%
Cc1ccc([N+](=O)[O-])cc1Br	111%
ON=C(C1CCCCC1)C1CCCCC1	93.2%

Compound	growth
CN(C)CC(CN(C)C)C(O)c1ccccc1 (stereo not given)	103%
CC(C)=NOC(C)C(=O)O (stereo not given)	118%
CC(=O)Nc1ccc(OC(C)=O)cc1	29.5% and 112%
O=C(O)c1cc(=O)[nH]c(=O)[nH]1	89.8% and 97.5%
NCCSSC/C=C\CSSCCN	100%
CCN(CC)CCO/N=C1\CC(c2ccc(OC)c(OC)c2)Oc2ccccc21 (stereo not given)	94.8%
N#Cc1c[nH]n2ccnc12	98.7%
CC1=CC(=O)C=CC1=Nc1ccc(N(C)C)cc1	99.2% and 88.2%
CC(=O)c1cccc(OC(=O)c2ccccc2)c1	136%
CC(=O)Nc1cscc1NC(C)=O	80.1%
O=[N+]([O-])c1cccc2ccc(N/N=C/c3ccccc3O)nc12	88.2% and 94.8%
CC(=O)Nc1ccc2oc(=O)ccc2c1	101%
O=C1C=CC(n2cc(F)c(=O)[nH]c2=O)O1 (stereo not given)	67.4%
Nc1ccc(O)c(C(=O)O)c1	131% and 106% and 99.2%
COCCCNC1=C(C#N)C(=O)NC(c2cccs2)S1 (stereo not given)	95.4%
S=c1nc[nH]c2nc[nH]c12	33% [50 µM]
Nc1ccccc1SC1CC(=O)N(c2ccc(I)cc2)C1=O (stereo not given)	108%
COC(=O)c1cc(C(=O)OC)cc([N+](=O)[O-])c1	117%
COc1ccc2oc3c(ccc[n+]3C)c(=O)c2c1	105%

same assay, conditions: 100 µM

Compound	growth [%]
CS/C(=C\c1ccc(C(=O)c2ccc(C)cc2)n1C)S(C)=O (stereo not given)	103
